Most compounds without a hit are left out; they make up all but 19% or so of the library.
IL-1B inflam inh – blocks inflammasome-driven IL-1 beta release. AID 743279. 4.7% of 360,000 active. THP-1 LPS/ATP IL-1B secretion, AlphaLISA, 16 h; hits give low values. activity change, % at 57.5 µM; in the data active means activity change below about -50%; inconclusive means mostly about -30% to -49%
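Secreted IL-1B measured by AlphaLISA bead assay after 16 h compound exposure of THP-1 cells; compounds (final up to 57.5 uM) added 1 h before LPS (250 ng/mL) and ATP (1.25 mM) stimulation; lower signal means less secretion.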
uPA generation – blocks generation of uPA at the cell surface; cell surface uPA generation assay, qHTS; Potency, µM (top dose mostly 38.3 µM), hits mostly inhibitors; 0.31% of 330,000 active; active means well fitted inhibition curve with a large enough effect; inconclusive means small, poorly fitted or top-dose-only effect; inactive means no such curve, though single readings can be large or run the other way; tested in mouse RAW 264.7 cells; further: nearly all actives have a fitted effect of over 55% in size
TDP1 cell noCPT – qHTS for Inhibitors of human tyrosyl-DNA phosphodiesterase 1 (TDP1): qHTS in cells in absence of CPT. DT40 Tdp1-/- hTDP1 cells, no CPT, ATP luminescence, 48 h. Potency, µM (highest dose often 46.2 µM), usual class: inhibitors. 15% of 420,000 active. AID 686978, 2013; further: nearly all actives have a fitted effect of over 55% in size
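Luminescent ATP content (CellTiter-Glo) served as the growth readout. Knockout chicken DT40 cells expressing human TDP1 were exposed to compounds without camptothecin for a minimum 48 hr at 37 °C.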
HT1080NT lethal – kills 2HG-producing HT-1080-NT fibrosarcoma cells. HT-1080-NT fibrosarcoma viability, CellTiter-Glo ATP luminescence, 48 h. Potency, µM (doses to about 46.1 µM), hits mostly cytotoxic. 1.6% of 360,000 active. AID 686970;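 further: NT is the 2HG producing partner of a matched IDH1 knockdown line; nearly all actives have a fitted effect of over 55% in size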
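Viability by CellTiter-Glo luminescence after 48 h compound exposure at 37C of HT-1080-NT cells (750/well, RPMI, 5% FBS). % activity scaled between DMSO wells and medium-only wells, then curve-fitted and categorized by curve class.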
TDP1 cell CPT – DT40-hTDP1 cell growth loss with CPT; 12% of 420,000 active; chicken DT40 Tdp1-/-;hTDP1 cells + 20 nM CPT, ATP luminescence, 48 h; Potency, µM (highest dose often 46.2 µM), most hits filed as inhibitors; further: nearly all actives have a fitted effect of over 55% in size
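Chicken DT40 Tdp1-/- cells stably complemented with human TDP1 were seeded at 400 cells/well in medium containing 20 nM camptothecin, exposed to pin-transferred compounds, and grown at 37 °C for at least 48 hr. Viability was read as ATP luminescence.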
HT1080 IDH1KD tx – toxicity to HT-1080 IDH1 knockdown cells (counter line). AID 686971. HT-1080 IDH1 knockdown viability, ATP luminescence, 48 h. 2% of 360,000 active. Potency, µM (titrated, usually from 46.1 µM), usual class: cytotoxic
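Knockdown cells (IDH1KD HT-1080) received compounds 2 h after plating at 750 cells/well and were kept 48 h at 37 °C in 5% FBS RPMI. A CellTiter-Glo luminescence read gave % activity for curve fitting.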
A number is an active result; 0 = inactive; ? = inconclusive; - = not tested or not shown; [ ] = another dose, or the depositor's remark. Unless noted, the call rests on the fitted dose curve; in most records, active means well fitted curve in the direction sought with a large enough effect; inconclusive means small, poorly fitted or top-dose-only effect, or another doubt; inactive means no such curve, though single readings can be large; an effect the other way counts as inactive or inconclusive.

SMILES	IL-1B inflam inh	uPA generation	TDP1 cell noCPT	HT1080NT lethal	TDP1 cell CPT	HT1080 IDH1KD tx
CCCCNC(=O)C1(C)CCN1C(=O)c1oc2ccccc2c1C (stereo not drawn)	0	-	?	0	?	0
O=c1c2ccc(F)cc2sn1-c1ccccc1	-106	-	2.9µM	0	2.6µM	?
CCOC(=O)Nc1ccc2c(c1)N(C(=O)CN)c1ccccc1CC2	-63	0	?	0	?	0
COC(=O)C(C)(C(=O)OC)c1ccc([N+](=O)[O-])cn1	0	0	0	0	0	0
CCC1CN(C(=O)NCc2ccccc2)c2cc(C)ccc2O1 (stereo not drawn)	0	0	?	0	?	0
CNc1ncnc2c1ncn2[C@H]1CN(Cc2ccc(F)cc2)C[C@@H](CO)O1	0	-	0	0	0	0
COc1ccc(C)cc1NC(=O)c1ccccc1NS(=O)(=O)c1ccc(Cl)s1	?	?	6.5µM	?	8.2µM	16µM
CCCOc1ccc(CN(CCC#N)C(=S)NC(=O)c2ccccc2)cc1	0	0	5.17µM	0	7.31µM	0
O=C(NC1=NCCS1)C1CCN(S(=O)(=O)c2ccccc2C(F)(F)F)CC1	0	0	0	0[9.24 µM]	0	0
CC1(C(=O)NS(=O)(=O)c2cccc(OC(F)F)c2)CCN1C(=O)C1CCCCC1 (stereo not drawn)	0	-	0	0	0	0
Cc1cccc2sc(N(CCCN(C)C)C(=O)c3ccc4ncsc4c3)nc12	?	0	?	0	?	0
COc1ccc(Cn2c(CNS(=O)(=O)c3ccc(Cl)s3)nc3cccnc32)cc1	-	-	16µM	-	?	-
COc1ccc(C(=O)NCC(c2cccnc2)N2CCc3ccccc3C2)cc1 (stereo not drawn)	-	-	21µM	-	12µM	-
O=C(NCC(=O)N1CCCC1)NN=Cc1ccccc1O	0	-	?	0	?	0
CC(C)(C)c1ccc(C(=O)NCC(=O)OCC(=O)N2CCCC2)cc1	0	0	0	0	0	0
COC(=O)c1ccc(OCC2c3cc(OC)c(OC)cc3CCN2C(=O)Cc2ccc(OC)cc2)cc1 (stereo not drawn)	-	-	20.6µM	-	?	-
CCC(=O)N1CCc2cc(OC)c(OC)cc2C1COc1ccc(C(=O)OC)cc1 (stereo not drawn)	0	-	?	0[9.24 µM]	?	?
O=C(c1ccc2nsnc2c1)N1CCN(c2ccc([N+](=O)[O-])cc2)CC1	0	?	20.6µM	?	20.6µM	0
CC1(C)CC(=O)C(=Cc2cn(-c3ccccc3)nc2-c2ccc(Cl)cc2)C(=O)C1	0	0	21µM	0	9.2µM	?
O=C(O)C1(c2ccccc2)CCN(S(=O)(=O)c2ccc(Br)cc2)CC1	0	0	0	0	0	0
COc1cc(OC)c2c(c1)C(=O)OC2c1cc(OC)c(OC)cc1C (stereo not drawn)	-	-	11.2µM	-	?	-
COc1cc(F)ccc1-c1cc(C(=O)NCc2cccc(Cl)c2)[nH]n1	?	-	?	0	?	0
COc1ccc(C(=O)Nc2ccc3nc(SCC(=O)N(C)c4ccccc4)sc3c2)cc1	-	-	16µM	-	?	-
CCN(C(=O)COC(=O)c1ccccc1NCCO)c1cccc2ccccc12	?	0	18µM	0	0	0
c1ccc(N2CCN(c3nc4ccccc4n4cnnc34)CC2)cc1	0	0	?	0	?	0
SMILES	IL-1B inflam inh	uPA generation	TDP1 cell noCPT	HT1080NT lethal	TDP1 cell CPT	HT1080 IDH1KD tx
CCN1C(=O)[C@@H]2[C@@H](c3ccc(-c4ccc(F)cc4)cc3)N3CCC[C@@]3(C(=O)OC)[C@@H]2C1=O	0	0	?	0	?	0
Cc1ccc(S(=O)(=O)N2[C@@H](CO)CO[C@H]2CC(=O)c2cccs2)cc1	0	-	?	0	?	0
CSCCC(C(=O)Nc1c(C)cccc1C)N1CCN(C/C=C/c2ccccc2)CC1 (stereo not drawn)	0	-	13µM	0	?	0
CCOc1cccc2cc(-c3nc4sc(C(=O)Nc5ccc(C)cc5)c(C)c4c(=O)[nH]3)c(=O)oc12	-	-	0	-	0	-
COc1ccc(F)cc1CN1CCN(c2ncnc3scc(-c4ccccc4)c23)CC1	-	0	16.4µM	0	14.6µM	?
CCOC(=O)c1cc(-c2ccccc2)n(CCCC(=O)Nc2ccccc2C)c1C	-	-	23.1µM	-	?	-
COc1ccc(CNC(=O)CC2C[C@H](C(=O)N3CCOCC3)[C@@]3(CCC4CCCC4)c4[nH]c5ccccc5c4CCN3C2=O)cc1OC (stereo partly drawn)	0	?	23.1µM	0	?	0
CCN1CCN(CCCNC(=O)c2cnn(-c3ccc(OC)cc3)c2C2CCN(C(=O)OC(C)(C)C)CC2)CC1	-	-	0	-	0	-
COC(=O)C1=C(C)NC(=O)C1(NC(=O)c1cc(OC)c(OC)c(OC)c1)C(F)(F)F (stereo not drawn)	-	-	0	-	0	-
Cc1cc(C)cc(NC(=O)Nc2ccc(NC(=O)c3ccccc3O)cc2)c1	0	0	21µM	?	?	0
COc1ccccc1NC(=O)Cc1csc(NC(=S)Nc2ccccc2)n1	0	-	6.5µM	3.5µM	4.6µM	3.2µM

Screening data (PubChem BioAssay)
